Results: PubChem BioAssay
“And” between values parts separate entries of the source, which are not always exact repeats. Equal entries are not always repeated. The source made the active and inactive calls.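 How the source made its calls, unless noted: active means inhibition at or above 50% relative to wild type and mutant plate controls; inactive means inhibition below 50%.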

Assays:
[1] = inhibitors of TNFa-induced NFkB p65 translocation, primary screen, imaging, HUVEC, MLSMR starter and 10KST1 sets (AID 438;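 active means inhibition above 20% together with a positive visual image hit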;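 further: compound added about 3h40 before a 20 min TNFalpha stimulation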;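 on inhibition: signal is the nuclear over cytoplasmic p65 intensity ratio per well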); details: HUVEC TNFa-induced p65 nuclear translocation; cell count: measured here: nuclei count (cytotoxicity indicator), at 2.08 µM; inhibition: at 2 µM, stronger effect = higher value, 0% TNFa-plus-vehicle, 100% no-TNFa wells
[2] = reduction of polyQ htt aggregates in cells – imaging, exon1htt(103Q)mCFP cells, high-content imaging, primary screen (AID 483;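 active means visual image review flags a hit and inhibition of aggregation exceeds 20%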;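 further: compound exposure lasted 3 days before fixation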;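 on nuclei count: percent of the per-plate median nuclei count of sample wells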); details: exon1htt(103Q)mCFP cell line, aggregate imaging, at 2 µM; inhibition of aggregation: stronger effect = higher value; nuclei count: measured here: cell count, toxicity
[3] = endothelial E-selectin expression blockers – imaging, HUVEC, immunofluorescence, MLSMR starter and 10KST1 sets, primary screen (AID 487;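 active means visually confirmed hit in the image check and inhibition above 20%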;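 on inhibition: signal is fraction of cell area covered by stained E-selectin grains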;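 on nuclei count: 100% = median nuclei count of all wells on the same plate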); details: HUVEC TNFalpha-induced E-selectin immunofluorescence imaging, at 2 µM; inhibition: stronger effect = higher value; nuclei count: measured here: cell number, toxicity
[4] = Primary imaging screen for DUSP6 inhibitors that restore phospho-Erk in transfected HeLa cells, chemical complementation (AID 609;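 active means compounds giving at least 50% inhibition in the cell-based MKP-3 phosphatase rescue imaging test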;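 on inhibition: phospho-Erk level distribution per well compared with pooled transfected vehicle control wells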); details: HeLa MKP-3 transfected, phospho-Erk imaging KS statistic, at 10 µM, cells stimulated with TPA for 15 min
[5] = target: Dual specificity protein phosphatase 6 (Homo sapiens) (UniProt Q16828); assay: as above; details: HeLa MKP-3 transfected, phospho-Erk imaging KS statistic; at 10 µM; stronger effect = higher value; cells stimulated with TPA for 15 min
[6] = target: Voltage-gated potassium channel subunit beta-2 (Rattus norvegicus) (UniProt P62483); assay: inhibitors of rat Kvbeta2 reductase activity – biochemical, NADPH fluorescence, primary screen (AID 622;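 active means fluorescence slope higher than the sample average by over 3 SD, cut at about -0.22 in these data, passing the limit was not always enough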;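 further: slope of raw intensity against log time taken from 70 to 1610 s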); details: recombinant KvBeta, 4-cyanobenzaldehyde reduction, at 10 µM, stronger effect = higher value
[7] = target: Voltage-gated potassium channel subunit beta-2 (Rattus norvegicus) (UniProt P62483); assay: enhancers of rat Kvbeta2 NADPH turnover – biochemical, NADPH fluorescence, primary screen (AID 623;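 active means NADPH fluorescence slope more negative than the mean of all samples by about 3 SD, 99.7% confidence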;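 further: fluorescence intensity change per second fitted from 20 to 320 s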); details: Recombinant KvBeta, NADPH fluorescence decrease slope, 10 min; at 10 µM; stronger effect = lower value
[8] = target: Alpha-2C adrenergic receptor (Homo sapiens) (UniProt P18825); assay: compounds altering alpha2C-coupled GIRK flux – cell-based, HEK293 alpha2C/GIRK1/2, thallium flux, primary screen (AID 624;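 active means fluorescence slope after compound addition differing from the mean of all screened samples at 99.7% confidence, in either direction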;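 further: slope of fluorescence ratio to pre-addition baseline per second over 15 to 24 s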); details: thallium flux BTC fluorescence, at 10 µM, actives lie on both sides
[9] = target: Muscarinic acetylcholine receptor M4 (Homo sapiens) (UniProt P08173); assay: M4-linked GIRK flux change, two-sided – cell-based, HEK293 M4/GIRK, thallium flux, BTC-AM, M4 allosteric agonist project, primary screen (AID 625;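 active means fluorescence slope after compound addition differing from the mean of all tested samples at 99.7% confidence, mostly higher but some lower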;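 further: thallium influx through GIRK channels coupled to M4 in HEK293 cells with BTC-AM dye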); details: at 10 µM, actives lie on both sides
[10] = inhibitors of larval lipid processing in zebrafish, primary screen, whole organism, PED6 fluorescence, gall bladder and intestine (AID 686;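 active means a full or partial loss of lipid-probe fluorescence in the fish gall bladder, intestine or both, judged by eye; inactive means no fluorescence loss, or compound toxic to the fish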;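 further: larvae 5 to 7 days old with five fish per well; signal comes from phospholipase A2 cleavage of quenched PED6 carried via bile; overnight exposure to compound and PED6 before scoring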); details: Zebrafish larvae PED6 lipid processing, fluorescence scoring; screened at 20 µM (by protocol)
[11] = loss of swimming-algae plug formation – whole organism, Chlamydomonas reinhardtii, WT vs cilia-less mutant, absorbance, 96-well, primary screen (AID 463189); details: Chlamydomonas reinhardtii gravitaxis, OD600 absorbance, 2 days; at 10 µM; stronger effect = higher value;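 further: 0% = wild type cc124 cells in DMSO and 100% = ciliumless bld1 mutant cells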
[12] = blockers of RIG-like receptor reporter activation – cell-based, Sendai virus stimulus, luciferase, 10K MLSCN set, TLR/RLR signaling modifier project, primary screen (AID 602276;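 active means inhibition at or above 50% at 10 µM; inactive means inhibition below 50%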;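 further: firefly luciferase from ISG56 promoter only with Renilla not read in this screen; 0% = Sendai virus plus DMSO and 100% = medium plus DMSO without virus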); details: HEK293 RL24 IRF3 luciferase reporter, at 10 µM, stronger effect = higher value
[13] = TLR3 IRF3 reporter activation blockers – cell-based, poly I:C stimulus, luciferase, 10K MLSCN set, primary screen (AID 602277;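 active means inhibition of the reporter signal at or above 50%; inactive means inhibition below 50%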); details: HEK293-TLR3 RL24 IRF3 luciferase reporter, at 10 µM, stronger effect = higher value
[14] = measured here: cell density z-score
[15] = measured here: nuclear c-Myc green intensity z-score
[16] = measured here: nuclear pErk red intensity z-score, stronger effect = higher value

Chain of Alpha-2C adrenergic receptor (Homo sapiens) (P18825 whole entry, looked up): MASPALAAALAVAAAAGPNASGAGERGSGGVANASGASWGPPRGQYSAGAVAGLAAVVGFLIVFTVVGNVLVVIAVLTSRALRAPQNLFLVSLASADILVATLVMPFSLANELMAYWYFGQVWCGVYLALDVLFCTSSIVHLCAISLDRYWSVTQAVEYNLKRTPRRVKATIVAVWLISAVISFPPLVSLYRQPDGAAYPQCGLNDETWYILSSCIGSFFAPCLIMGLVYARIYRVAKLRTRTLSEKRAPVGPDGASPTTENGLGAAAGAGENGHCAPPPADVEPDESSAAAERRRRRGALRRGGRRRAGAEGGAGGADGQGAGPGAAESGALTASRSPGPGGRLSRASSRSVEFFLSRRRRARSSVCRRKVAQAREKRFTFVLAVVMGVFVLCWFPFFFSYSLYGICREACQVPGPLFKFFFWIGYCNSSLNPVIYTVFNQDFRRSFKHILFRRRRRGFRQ
Chain of Muscarinic acetylcholine receptor M4 (Homo sapiens) (P08173 whole entry, looked up): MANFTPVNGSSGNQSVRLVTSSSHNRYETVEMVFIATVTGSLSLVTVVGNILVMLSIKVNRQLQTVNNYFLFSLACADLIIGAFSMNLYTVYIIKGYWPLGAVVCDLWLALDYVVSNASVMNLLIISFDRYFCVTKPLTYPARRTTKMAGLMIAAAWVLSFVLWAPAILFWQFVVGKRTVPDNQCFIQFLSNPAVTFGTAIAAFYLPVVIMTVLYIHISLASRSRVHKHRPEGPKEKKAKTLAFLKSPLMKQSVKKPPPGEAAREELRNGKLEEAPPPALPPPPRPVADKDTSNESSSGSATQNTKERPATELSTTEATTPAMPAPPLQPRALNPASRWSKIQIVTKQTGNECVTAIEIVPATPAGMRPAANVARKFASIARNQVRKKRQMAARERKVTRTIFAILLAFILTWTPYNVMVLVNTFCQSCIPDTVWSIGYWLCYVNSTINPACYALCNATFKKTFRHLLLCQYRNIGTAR
Chain of Voltage-gated potassium channel subunit beta-2 (Rattus norvegicus) (P62483 whole entry, looked up): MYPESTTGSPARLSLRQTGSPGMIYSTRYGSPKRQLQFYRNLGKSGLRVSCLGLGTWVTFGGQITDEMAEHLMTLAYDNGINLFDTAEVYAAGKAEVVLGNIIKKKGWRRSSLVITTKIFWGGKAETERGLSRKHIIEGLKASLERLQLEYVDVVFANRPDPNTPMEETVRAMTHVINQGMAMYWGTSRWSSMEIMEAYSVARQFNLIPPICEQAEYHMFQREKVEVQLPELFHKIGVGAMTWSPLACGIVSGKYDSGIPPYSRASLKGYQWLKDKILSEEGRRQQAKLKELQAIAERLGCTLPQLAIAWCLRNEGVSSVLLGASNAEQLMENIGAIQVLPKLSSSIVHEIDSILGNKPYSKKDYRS
Chain of Dual specificity protein phosphatase 6 (Homo sapiens) (Q16828 whole entry, looked up): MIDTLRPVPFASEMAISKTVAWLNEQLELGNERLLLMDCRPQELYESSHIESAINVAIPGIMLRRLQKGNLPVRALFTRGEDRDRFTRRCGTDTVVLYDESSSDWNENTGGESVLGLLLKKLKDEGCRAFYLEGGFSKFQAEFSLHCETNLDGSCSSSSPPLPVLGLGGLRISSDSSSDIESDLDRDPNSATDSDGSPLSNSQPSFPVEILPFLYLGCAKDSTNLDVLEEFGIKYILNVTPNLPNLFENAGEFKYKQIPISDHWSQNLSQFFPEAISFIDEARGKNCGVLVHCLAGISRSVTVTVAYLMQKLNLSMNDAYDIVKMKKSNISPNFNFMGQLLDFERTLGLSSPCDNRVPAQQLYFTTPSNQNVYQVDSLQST

Compound | cell count [1] | inhibition [1] | inhibition of aggregation [2] | nuclei count [2] | inhibition [3] | nuclei count [3] | z-score [4, 14] | z-score [4, 15] | z-score [4, 16] | inhibition [5] | fluorescence slope [6] | NADPH fluorescence slope [7] | slope [8] | fluorescence slope [9] | outcome [10] | inhibition [11] | inhibition [12] | inhibition [13]
Cc1c(C=NCCOCc2ccccc2)cnn1C | 579 | 0.8% (inactive) | -5.6% (inactive) | 102% | -159% (inactive) | 116% | 0.444 | 0.191 | 0.325 | -1.98% (inactive) | -0.369 (inactive) | -3e-05 (inactive) | 0.00503 (inactive) | 0.00645 (inactive) | inactive | -6.27% (inactive) | 11.7% (inactive) | 12.3% (inactive)
CCCN(CCC)C(=O)CC(c1ccc(F)cc1)c1ccco1 (configuration not stated) | 558 | -1.8% (inactive) | 24.6% (inactive) | 92.6% | -37.9% (inactive) | 108% | 0.533 | -0.963 | -0.846 | 11.9% (inactive) | -0.467 (inactive) | -2.2e-05 (inactive) | 0.0041 (inactive) | 0.00507 (inactive) | inactive | 27.9% (inactive) | 19.1% (inactive) | 23% (inactive)
O=C(CCCN1C(=O)c2ccccc2C1=O)N1CCC(c2ccccc2)C1 (configuration not stated) | 452 | -8.4% (inactive) | -32.2% (inactive) | 61.9% | -109% (inactive) | 123% | 1.18 | -1.65 | 0.457 | -3.5% (inactive) | -0.453 (inactive) | -7.2e-05 (inactive) | 0.00674 (inactive) |  |  | 10.2% (inactive) | 10.8% (inactive) | -11.3% (inactive)
COc1ccc(-c2onc(C)c2-c2ccccc2)c(O)c1 | 477 | 0.4% (inactive) | -9.9% (inactive) | 101% | -110% (inactive) | 112% | -0.0693 | -0.0566 | -1.27 | 1.98% (inactive) | -0.441 (inactive) | -4.2e-06 (inactive) | 0.00908 (inactive) | 0.00531 (inactive) | inactive | -11.4% (inactive) | 8.8% (inactive) | 32.3% (inactive)
COc1ccc(OC)c(C2/C(=C(\O)c3ccc4c(c3)OCCO4)C(=O)C(=O)N2CCCN(C)C)c1 (configuration not stated) | 490 | -0.9% (inactive) | -12.7% (inactive) | 115% | -76.5% (inactive) | 130% | 0.935 | 0.819 | -1.07 | 18.2% (inactive) | -0.459 (inactive) | -0.000132 (inactive) | 0.0076 (inactive) | 0.00426 (inactive) | inactive | 40.2% (inactive) | 11% (inactive) | 23.3% (inactive)
CCN(CC)C(=O)c1ccc(O)c(OC)c1 | 502 | -11.1% (inactive) | 8.7% (inactive) | 92.4% | -54.9% (inactive) | 125% | 0.597 | 0.258 | -0.513 | 8% (inactive) | -0.5 (inactive) | -7.4e-05 (inactive) | 0.00537 (inactive) |  |  | 4.81% (inactive) and 9.44% (inactive) | -6.3% (inactive) | 27.6% (inactive)
CCC1CCCCN1c1nc(-c2ccncc2)nc2ccccc12 (configuration not stated) | 503 | 0.5% (inactive) | 7.3% (inactive) | 91.9% | 12.1% (inactive) | 126% | 1.04 | -0.92 | 0.299 | 14% (inactive) | -0.391 (inactive) | -0.000148 (inactive) | 0.00736 (inactive) |  |  | 132% (active) | 24.2% (inactive) | 30.3% (inactive)
COc1c2occc2c(OC)c2c(=O)cc(C)oc12 | 555 | -5.1% (inactive) | 13.1% (inactive) | 103% | -78.7% (inactive) | 136% | -0.618 | 0.0772 | -0.0412 | 21.2% (inactive) | -0.445 (inactive) | -4.4e-05 (inactive) | 0.00425 (inactive) |  |  | -3.66% (inactive) | 14.8% (inactive) | 36% (inactive)
CCCCCC1CC(CC#CCN2CCOCC2)C(=O)O1 (configuration not stated) | 620 | -2.8% (inactive) | 10.5% (inactive) | 90.2% | -6.1% (inactive) | 128% | 0.645 | -0.292 | 0.592 | 3.49% (inactive) | -0.452 (inactive) | -4.2e-05 (inactive) | 0.00528 (inactive) | 0.00481 (inactive) | inactive | -4.86% (inactive) | -1.94% (inactive) | 10.9% (inactive)
CCSc1nc(O)c(C2OC(=O)c3c2ccc(OC)c3OC)c(=O)n1-c1ccccc1 (configuration not stated) | 504 | 5.8% (inactive) | -6.1% (inactive) | 108% | -157% (inactive) | 146% | 0.533 | 0.786 | -0.555 | 1.98% (inactive) | -0.416 (inactive) | -4.4e-05 (inactive) | 0.00632 (inactive) | 0.00691 (inactive) | inactive | -7.19% (inactive) | 13.8% (inactive) | 25.6% (inactive)
